Measured values reported in PubChem BioAssay (NCI).
This is part of a sample that, as a whole, favours compounds with a hit. Of some 83,000 tested, about 20% had one in any assay.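 Treatment: one concentration, 48 hours, 96-well format. Scoring: percent growth, with anything below 10 considered active.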 Values without a mark were called inactive. Calls of active or inactive are those of the source.

The molecules below were run on HL-60(TB) leukemia (assay: NCI-60 one-dose screen, 48 h (100 = growth as untreated, 0 = no growth, -100 = all killed)). Conditions: 10 µM unless noted.
In the case of `O=C(Oc1ccccc1Cl)c1ccc(Cl)cc1Cl`, the growth is reported as 106%. `CCCNCCC(C)=O` showed a growth of 108%. For `COc1cc(OC)cc(C2C(C#N)=C(N)Oc3c2ccc2ccc(O)cc32)c1` (stereo not given), the growth was -23.8% (active). `CSc1nn(-c2ccccc2)c2ncnc(Oc3ccc(C)cc3)c12` showed a growth of 98.3%. In the case of `Cc1c([C@H](C(Cl)Cl)[C@H](O)[C@H]2C[C@H](C)C(=O)O2)ccc2c1C(=O)[C@H]1[C@H]2C[C@@H](Br)[C@@]23O[C@@H](CO[C@H]2O)CC13C` (stereo not given in full), the growth is reported as -16.4% (active). In the case of `COc1cccc(CCC(=O)c2cc3c(N)c(C(=O)Nc4cccc(Cl)c4C)sc3nc2C)c1`, the growth is reported as 0.884% (active). `Cc1ccc2[nH]c(=O)c3c(c2c1)OC(N)=C(C#N)C31c2cc(Br)ccc2-c2ccc(Br)cc21` showed a growth of 85.7%. With `Nc1nc2ccc(CNc3ccc(C(=O)NC(CC(=O)O)C(=O)O)cc3)cc2c(=O)[nH]1` (stereo not given) the growth was 4.48% (active). `CCC(=O)Oc1ccc(/C(=C(\C)c2ccccc2)c2ccc(OCCN3CCCCC3)cc2)cc1` showed a growth of 68.2%. In the case of `Nc1ccc(S(=O)(=O)Nc2ccnn2-c2ccccc2)cc1`, the growth is reported as 102%. For `CCCCCCCCCCCCCCCCCCOc1ccccc1CC(=O)NCC[N+]1(C)CCOCC1`, the growth was -10.6% (active). With `N=c1nc(N)ncn1-c1ccccc1` the growth was 110%. `[O-][n+]1c2ccccc2[n+]([O-])c2c3ccccc3[nH]c21` showed a growth of 100%. For `COc1ccc(-c2[nH]c3ccccc3c2-c2ccc(OC)cc2)cc1`, the growth was 24.6%. `O=c1ccn(C2CC=C(CO)O2)c(=O)[nH]1` (stereo not given) gave a growth of 91.9%.
